Measured values as given in PubChem BioAssay (NCATS).
“And” between values parts separate entries of the source, which are not always exact repeats. Equal entries are not always repeated. Results filed as inconclusive are left out. A call without a number means that no potency is given here. The source made the active and inactive calls. Calls follow the shape of the dose curve; as a rule, active = well fitted curve in the direction sought with a large enough effect; inconclusive = small, poorly fitted or top-dose-only effect, or another doubt; inactive = no such curve, though single readings can be large; an effect the other way counts as inactive or inconclusive.

Columns and labels:
[1] = system: Zika virus NS2B-NS3 protease (unlinked); test: Optimization of GU AMC qHTS for Zika virus inhibitors: Unlinked NS2B-NS3 protease assay (AID 1347151); also: nearly all actives have a fitted effect of over 80% in size; also: potency is read from the fitted curve at half-maximal effect
Outline: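 Fluorescence read-out (340 nm ex / 450 nm em) of AMC peptide cleavage, taken immediately and after 15 min at room temperature (~20% conversion). Enzyme was the unlinked NS2B–NS3 complex at 25 nM in Tris pH 8.0 buffer.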

[2] = system: Zika virus NS2B-NS3 protease; test: Primary screen GU AMC qHTS for Zika virus inhibitors (AID 1347154); also: nearly all actives have a fitted effect of over 70% in size; also: potency is read from the fitted curve at half-maximal effect
Outline: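 Fluorogenic AMC-substrate cleavage by noncovalent NS2B-NS3 protease complex (25 nM, pH 8.0 Tris buffer with Tween 20) followed for 15 minutes at room temperature (~20% conversion). Percent inhibition from ex340/em450 signal change, fitted by 4-parameter Hill equation.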

[3] = system: Zika virus NS2B-NS3 protease (linked); test: 384 well plate NINDS AMC confirmatory qHTS for Zika virus inhibitors (AID 1347163); also: potency is read from the fitted curve at half-maximal effect; nearly all actives have a fitted effect of over 50% in size
Outline: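 Enzyme (5, 30 or 60 nM final) first met test compounds for ~15 min. The AMC-tagged peptide Ac-VKTGKR-AMC followed at 30 microM. Fluorescence was then recorded at 25 min and scaled against no-enzyme and no-inhibitor wells.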

[4] = system: Zika virus NS2B-NS3 protease (linked construct); test: Confirmatory screen NINDS AMC qHTS for Zika virus inhibitors (AID 1347152); also: nearly all actives have a fitted effect of over 70% in size; also: potency is read from the fitted curve at half-maximal effect
Outline: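 Linked NS2B-NS3 1 nM, Tris pH 8.0/0.01% Tween 20; cpd 15 min RT dark; + Nle-KRR-AMC 10 µM (Km 18.3 µM); read 0 and 15 min, 340/450 nm; %inh vs controls, 4-param Hill.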

[5] = system: Zika virus NS2B-NS3 protease (unlinked complex); test: Confirmatory screen GU AMC qHTS for Zika virus inhibitors (AID 1347153); also: nearly all actives have a fitted effect of over 70% in size;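 as to potency: enzyme at 25 nM with substrate at 10 µM below its Km of 18.3 µM; potency is read from the fitted curve at half-maximal effect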
Outline: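 Noncovalent NS2B hydrophilic domain/NS3 protease complex (25 nM) in 10 mM Tris-HCl pH 8.0, 0.01% Tween 20 was preincubated 15 min at room temperature with compounds. Then 10 µM AMC substrate (Km 18.3 µM) was added; fluorescence was read over 15 min and fitted to a 4-parameter Hill equation.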

[6] = system: Zika virus NS2B-NS3 protease (unlinked complex); test: Primary screen GU Rhodamine qHTS for Zika virus inhibitors: Unlinked NS2B-NS3 protease assay (AID 1347159); also: nearly all actives have a fitted effect of over 60% in size; also: potency is read from the fitted curve at half-maximal effect
Outline: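 Buffer 10 mM Tris-HCl pH 8.0, 0.01% Tween 20. Unlinked protease 25 nM; compound preincubation 15 min, RT, protected from light. Substrate Rhod110, 1.5 microM; ~15% conversion in 15 min.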

[7] = system: Zika virus NS2B-NS3 protease (linked construct); test: Primary screen NINDS Rhodamine qHTS for Zika virus inhibitors (AID 1347160); conditions: outcome: dose series up to 57.1 µM unless noted; also: nearly all actives have a fitted effect of over 55% in size
Outline: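 Aprotinin served as in-plate control. Conditions: 25 nM linked NS2B-NS3, pH 8.0 Tris buffer, titrated compounds, 15 min preincubation and 15 min reaction with 1.5 microM Rhod110 substrate at room temperature.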

[8] = Confirmatory screen NINDS Rhodamine qHTS for Zika virus inhibitors (AID 1347161); also: nearly all actives have a fitted effect of over 60% in size; also: potency is read from the fitted curve at half-maximal effect
Outline: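 Purified linked NS2B-NS3 protease (NS2B hydrophilic domain joined to NS3 protease by flexible linker), 25 nM in 10 mM Tris-HCl pH 8.0, 0.01% Tween 20. Compounds titrated, 15 min preincubation at room temperature; 1.5 microM Rhodamine110 substrate, FITC fluorescence change over 15 min.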

[9] = ZIKV-mCherry secondary qHTS for Zika virus inhibitors (AID 1347158); also: top concentration of the series differs between compounds
Outline: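 This orthogonal imaging screen measured ZIKV-mCherry infection of Vero cells exposed to compound, MOI 1, 48-72 h. Percent infection came from segmented nuclei scored mCherry-positive above 3 SD of negative controls.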

SMILES: CN(C)C(=O)C(CCN1CCC(O)(c2ccc(Cl)cc2)CC1)(c1ccccc1)c1ccccc1
- Potency [1]: inactive
- Potency [2]: inactive

SMILES: CCCNCC(O)COc1ccccc1C(=O)CCc1ccccc1 (centres undefined)
- Potency [1]: inactive
- Potency [2]: inactive

SMILES: NC(CO)C(=O)NNCc1ccc(O)c(O)c1O (centres undefined)
- Potency [1]: inactive
- Potency [2]: inactive

SMILES: CN(CCOc1ccc(NS(C)(=O)=O)cc1)CCc1ccc(NS(C)(=O)=O)cc1
- Potency [1]: inactive
- Potency [2]: inactive

SMILES: O=c1[nH]cc(F)c(=O)[nH]1
- Potency [1]: inactive
- Potency [2]: inactive

SMILES: O=C1N(c2ccccc2)c2ccccc2C1(Cc1ccncc1)Cc1ccncc1
- Potency [1]: inactive
- Potency [2]: inactive

SMILES: O=C(c1ccc(OCCN2CCCCC2)cc1)c1c(-c2ccc(O)cc2)sc2cc(O)ccc12
- Potency [1]: inactive
- Potency [2]: inactive

SMILES: CN1CCC(=C2c3ccccc3C=Cc3ccccc32)CC1
- Potency [1]: inactive
- Potency [2]: inactive

SMILES: CCC1(c2ccccc2)C(=O)NCNC1=O
- Potency [1]: inactive
- Potency [2]: inactive

SMILES: COC(=O)Nc1nc2ccc(C(=O)c3cccs3)cc2[nH]1
- Potency [1]: inactive
- Potency [2]: inactive

SMILES: Clc1ccc2nsnc2c1NC1=NCCN1
- Potency [1]: inactive
- Potency [2]: inactive

SMILES: NS(=O)(=O)c1cc2c(cc1Cl)NCNS2(=O)=O
- Potency [1]: inactive
- Potency [2]: inactive

SMILES: O=C(CCCN1CCC(O)(c2ccc(Cl)cc2)CC1)c1ccc(F)cc1
- Potency [1]: inactive
- Potency [2]: inactive

SMILES: NCCc1cnc[nH]1
- Potency [1]: inactive
- Potency [2]: inactive

SMILES: CC(C)NCC(O)COc1ccc(CCOCC2CC2)cc1 (centres undefined)
- Potency [1]: inactive
- Potency [2]: inactive

SMILES: CN1C(C(=O)Nc2ccccn2)=C(O)c2ccccc2S1(=O)=O
- Potency [1]: inactive
- Potency [2]: inactive

SMILES: COc1cc2nc(N(C)CCCNC(=O)C3CCCO3)nc(N)c2cc1OC (centres undefined)
- Potency [1]: 26.7 µM (active)
- Potency [2]: 8.09 µM (active) and 21.5 µM (active)

SMILES: COc1ccccc1OCCNCC(O)COc1cccc2[nH]c3ccccc3c12 (centres undefined)
- Potency [1]: inactive
- Potency [2]: inactive

SMILES: CC(C)Cc1ccc(C(C)C(=O)O)cc1 (centres undefined)
- Potency [1]: inactive
- Potency [2]: inactive

SMILES: O=C(C1CCCCC1)N1CC(=O)N2CCc3ccccc3C2C1 (centres undefined)
- Potency [1]: inactive
- Potency [2]: inactive

SMILES: CS(=O)(=O)Nc1ccc([N+](=O)[O-])cc1Oc1ccccc1
- Potency [1]: inactive
- Potency [2]: inactive

SMILES: Nc1nc2c(ncn2COC(CO)CO)c(=O)[nH]1
- Potency [1]: inactive
- Potency [2]: inactive

SMILES: O=C(Nc1ccc([N+](=O)[O-])cc1Cl)c1cc(Cl)ccc1O
- Potency [1]: inactive
- Potency [2]: inactive
- Potency [3]: 20 µM (active)

SMILES: O=C(c1ccc(F)cc1)C1CCN(CCn2c(=O)[nH]c3ccccc3c2=O)CC1
- Potency [4]: inactive
- Potency [5]: inactive
- Potency [2]: inactive
- Potency [6]: inactive
- outcome [7]: inactive
- Potency [8]: inactive

SMILES: CC12CC3CC(C)(C1)CC(N)(C3)C2
- Potency [1]: inactive
- Potency [2]: inactive

SMILES: COc1ccc(C2CNC(=O)C2)cc1OC1CCCC1 (centres undefined)
- Potency [1]: inactive
- Potency [2]: inactive

SMILES: O=c1c(-c2ccc(O)cc2)coc2cc(O)cc(O)c12
- Potency [1]: inactive
- Potency [2]: inactive

SMILES: Clc1ccc(C(c2ccccc2Cl)C(Cl)Cl)cc1 (centres undefined)
- Potency [2]: inactive

SMILES: COc1ccccc1OCC(O)CN1CCN(CC(=O)Nc2c(C)cccc2C)CC1 (centres undefined)
- Potency [1]: inactive
- Potency [2]: inactive

SMILES: CC(COc1ccccc1)N(CCCl)Cc1ccccc1 (centres undefined)
- Potency [2]: inactive

SMILES: CC#C[C@]1(O)CC[C@H]2[C@@H]3CCC4=CC(=O)CCC4=C3[C@@H](c3ccc(N(C)C)cc3)C[C@@]21C
- Potency [1]: inactive
- Potency [2]: inactive

SMILES: Cn1ccc2cc3c(cc21)CCN3C(=O)Nc1cccnc1
- Potency [4]: 24.1 µM (active)
- Potency [5]: 27.1 µM (active)
- outcome [9]: inactive
- Potency [8]: 62.2 µM (active)
- Potency [3]: 31.6 µM (active) and 178 µM (active)

SMILES: CC1(CN2CCC(n3c(=O)[nH]c4ccccc43)CC2)OCc2ccccc2-n2cccc21 (centres undefined)
- Potency [2]: inactive

SMILES: Clc1ccc2c(c1)C(N1CCNCC1)=Nc1ccccc1O2
- Potency [1]: inactive
- Potency [2]: inactive
- Potency [6]: inactive
- outcome [7]: inactive

SMILES: CC(C)C(=O)Nc1ccc([N+](=O)[O-])c(C(F)(F)F)c1
- Potency [1]: inactive
- Potency [2]: inactive

SMILES: CC(C)(C)C(=O)Oc1ccc(S(=O)(=O)Nc2ccccc2C(=O)NCC(=O)O)cc1
- Potency [4]: inactive
- Potency [5]: inactive
- Potency [2]: inactive
- Potency [8]: inactive

SMILES: CCCCc1oc2ccccc2c1C(=O)c1cc(I)c(OCCN(CC)CC)c(I)c1
- Potency [2]: inactive

SMILES: N[C@@H](Cc1c[nH]c2ccc(O)cc12)C(=O)O
- Potency [2]: inactive

SMILES: Cc1cc(C(C)(C)C)c(O)c(C)c1CC1=NCCN1
- Potency [1]: inactive
- Potency [2]: inactive
- Potency [6]: inactive
- outcome [7]: inactive

SMILES: CN(C)C(=N)N=C(N)N
- Potency [2]: inactive

SMILES: Clc1ccccc1C(c1ccccc1)(c1ccccc1)n1ccnc1
- Potency [2]: inactive

SMILES: Nc1c2c(nc3ccccc13)CCCC2
- Potency [2]: inactive

SMILES: COc1ccccc1N1CCN(CC(O)COc2cccc3ccccc23)CC1 (centres undefined)
- Potency [2]: inactive

SMILES: CS(=O)(=O)CCNCc1ccc(-c2ccc3ncnc(Nc4ccc(OCc5cccc(F)c5)c(Cl)c4)c3c2)o1
- outcome [7]: inactive

SMILES: CNCCCC12CCC(c3ccccc31)c1ccccc12
- Potency [1]: inactive
- Potency [2]: inactive
- Potency [6]: inactive
- outcome [7]: inactive

SMILES: Cc1cn([C@H]2C=C[C@@H](CO)O2)c(=O)[nH]c1=O
- Potency [2]: inactive

SMILES: Cc1ccc(-c2cc(C(F)(F)F)nn2-c2ccc(S(N)(=O)=O)cc2)cc1
- Potency [1]: inactive
- Potency [2]: inactive
- Potency [6]: inactive
- outcome [7]: inactive

SMILES: CC[C@@]1(O)C(=O)OCc2c1cc1n(c2=O)Cc2cc3c(CN(C)C)c(O)ccc3nc2-1
- Potency [1]: inactive
- Potency [2]: inactive
- Potency [6]: 20 µM (active)
